The supplement of paper PMC10849652
The full data set covers some 8,800 targets. This sample favours those with a hit. About 0.5% of all pairs of compound and target were hits. Values without a mark were called inactive.

What was measured:
Experiment in all cases: log2 fold change, soluble protein after heating vs DMSO (PISA); higher = thermal stabilisation; K562 lysate, 10 uM; active = over 0.2 and 3.5 SD of the protein, either way, in both replicates (recomputed)
erlotinib = compound: C#Cc1cccc(Nc2ncnc3cc(OCCOC)c(OCCOC)cc23)c1 [erlotinib]
In short: (§1)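 Soluble protein was defined as the supernatant remaining after 21,000xg for 90 min, following pooling of heated aliquots and adjustment to 0.5% NP-40 at 4°C. Before that, crude K562 extract at 1 mg/mL protein in PBS pH 7.4 with 1 mM MgCl2 was treated with 10 μM compound for 30 min and heated for 3 min across 48°C-58°C. Quantification used TMTpro 16plex LC-MS/MS with channel sums equalised, and values are log-two fold changes in thermal stability relative to solvent controls from duplicates.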

[1] = compound: C/C(=N\NC(=O)C1=CC(=CC=C1)S(=O)(=O)N2CCOCC2)/C3=C(C=CC(=C3)Cl)O
In short: as §1

[2] = compound: C1=CC(=CC=C1C2=NC3=C(N2)C=C(C=C3)C(=O)N)OC4=CC=C(C=C4)Cl
In short: as §1

[3] = compound: C1=CC2=C(C=CC(=C2)/C=C\3/C(=O)NC(=NCC4=CC=CS4)S3)N=C1
In short: as §1

[4] = compound: C1=CC2=NC=CN=C2C=C1/C=C/3\C(=O)NC(=O)S3
In short: as §1

[5] = compound: C1=CC=C(C=C1)C2=NC(=C(N2)C3=CC=NC=C3)C4=CC(=C(C=C4)Cl)O
In short: as §1

[6] = compound: C1=CC=C2C(=C1)C3=NNC4=CC=CC(=C43)C2=O
In short: as §1

[7] = compound: C1CCN(C1)C(=O)NC2=CC=CC(=C2)NC3=NC=C(C(=N3)NCCC4=CN=CN4)Br
In short: as §1

[8] = compound: C1CN(CCC1(CC2=CC=C(C=C2)Cl)N)C3=NC=NC4=C3C=CN4
In short: as §1

IRAK-1-4 Inhibitor I = compound: C1COCCN1CCN2C3=CC=CC=C3N=C2NC(=O)C4=CC(=CC=C4)[N+](=O)[O-] [IRAK-1-4 Inhibitor I]
In short: as §1

ibrutinib = compound: C=CC(=O)N1CCC[C@@H](n2nc(-c3ccc(Oc4ccccc4)cc3)c3c(N)ncnc32)C1 [ibrutinib]
In short: as §1

[9] = compound: CC(=O)c1cnc2ccc(-c3cc(Cl)c(O)c(Cl)c3)nc2c1N[C@H]1CC[C@H](CN(C)C)CC1
In short: as §1

ralimetinib = compound: CC(C)(C)Cn1c(N)nc2ccc(-c3[nH]c(C(C)(C)C)nc3-c3ccc(F)cc3)nc21 [ralimetinib]
In short: as §1

[10] = compound: CC(C)(O)CC(=O)NCCn1ccc2ncnc(Nc3ccc(Oc4cccc(C(F)(F)F)c4)c(Cl)c3)c21
In short: as §1

[11] = compound: CC(C)C1=C2N=C(C=C(N2N=C1)NCC3=CC=CC=C3)NCCCCCCN
In short: as §1

[12] = compound: CC1=C(C(CC(=O)N1)C2=CC=C(C=C2)C(F)(F)F)C(=O)NC3=C(C=C4C(=C3)C=NN4)F
In short: as §1

[13] = compound: CC1=C(C2=C(C=C1)C(=O)C3=CC=CC=C3N2CCCN)C
In short: as §1

[14] = compound: CC1=C(C=C(C=C1)NC(=O)C2=CC(=CC=C2)C(C)(C)C#N)NC3=CC4=C(C=C3)N=CN(C4=O)C
In short: as §1

[15] = compound: CC1=C(C=C(C=C1)NC(=O)C2=CC(=CC=C2)N(C)C)NC(=O)C3=CC=C(C=C3)O
In short: as §1

[16] = compound: CC1=CC=C(C=C1)SC2=C3C=C(SC3=CN=C2)C(=O)N
In short: as §1

Chain of UniProt Q16891 (Q16891 whole entry, looked up): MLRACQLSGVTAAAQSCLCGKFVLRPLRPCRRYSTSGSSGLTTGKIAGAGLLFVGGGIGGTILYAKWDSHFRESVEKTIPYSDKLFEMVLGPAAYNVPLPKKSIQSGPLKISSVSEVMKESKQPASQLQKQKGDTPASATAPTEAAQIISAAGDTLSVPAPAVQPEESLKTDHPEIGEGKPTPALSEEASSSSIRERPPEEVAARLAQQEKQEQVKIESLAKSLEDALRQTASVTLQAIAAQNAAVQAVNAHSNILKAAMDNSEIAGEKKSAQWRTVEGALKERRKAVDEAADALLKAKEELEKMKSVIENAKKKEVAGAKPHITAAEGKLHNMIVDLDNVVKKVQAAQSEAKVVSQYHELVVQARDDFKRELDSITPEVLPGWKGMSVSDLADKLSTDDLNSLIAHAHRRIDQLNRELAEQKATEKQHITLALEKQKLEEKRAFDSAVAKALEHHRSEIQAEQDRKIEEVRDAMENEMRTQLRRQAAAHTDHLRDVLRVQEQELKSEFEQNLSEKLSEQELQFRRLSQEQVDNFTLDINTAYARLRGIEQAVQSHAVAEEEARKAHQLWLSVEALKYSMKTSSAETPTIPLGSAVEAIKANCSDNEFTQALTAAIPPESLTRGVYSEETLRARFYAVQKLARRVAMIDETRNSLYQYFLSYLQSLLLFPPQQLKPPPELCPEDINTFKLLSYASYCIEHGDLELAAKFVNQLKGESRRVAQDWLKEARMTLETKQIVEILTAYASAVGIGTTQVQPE
Chain of UniProt O15357 (O15357 whole entry, looked up): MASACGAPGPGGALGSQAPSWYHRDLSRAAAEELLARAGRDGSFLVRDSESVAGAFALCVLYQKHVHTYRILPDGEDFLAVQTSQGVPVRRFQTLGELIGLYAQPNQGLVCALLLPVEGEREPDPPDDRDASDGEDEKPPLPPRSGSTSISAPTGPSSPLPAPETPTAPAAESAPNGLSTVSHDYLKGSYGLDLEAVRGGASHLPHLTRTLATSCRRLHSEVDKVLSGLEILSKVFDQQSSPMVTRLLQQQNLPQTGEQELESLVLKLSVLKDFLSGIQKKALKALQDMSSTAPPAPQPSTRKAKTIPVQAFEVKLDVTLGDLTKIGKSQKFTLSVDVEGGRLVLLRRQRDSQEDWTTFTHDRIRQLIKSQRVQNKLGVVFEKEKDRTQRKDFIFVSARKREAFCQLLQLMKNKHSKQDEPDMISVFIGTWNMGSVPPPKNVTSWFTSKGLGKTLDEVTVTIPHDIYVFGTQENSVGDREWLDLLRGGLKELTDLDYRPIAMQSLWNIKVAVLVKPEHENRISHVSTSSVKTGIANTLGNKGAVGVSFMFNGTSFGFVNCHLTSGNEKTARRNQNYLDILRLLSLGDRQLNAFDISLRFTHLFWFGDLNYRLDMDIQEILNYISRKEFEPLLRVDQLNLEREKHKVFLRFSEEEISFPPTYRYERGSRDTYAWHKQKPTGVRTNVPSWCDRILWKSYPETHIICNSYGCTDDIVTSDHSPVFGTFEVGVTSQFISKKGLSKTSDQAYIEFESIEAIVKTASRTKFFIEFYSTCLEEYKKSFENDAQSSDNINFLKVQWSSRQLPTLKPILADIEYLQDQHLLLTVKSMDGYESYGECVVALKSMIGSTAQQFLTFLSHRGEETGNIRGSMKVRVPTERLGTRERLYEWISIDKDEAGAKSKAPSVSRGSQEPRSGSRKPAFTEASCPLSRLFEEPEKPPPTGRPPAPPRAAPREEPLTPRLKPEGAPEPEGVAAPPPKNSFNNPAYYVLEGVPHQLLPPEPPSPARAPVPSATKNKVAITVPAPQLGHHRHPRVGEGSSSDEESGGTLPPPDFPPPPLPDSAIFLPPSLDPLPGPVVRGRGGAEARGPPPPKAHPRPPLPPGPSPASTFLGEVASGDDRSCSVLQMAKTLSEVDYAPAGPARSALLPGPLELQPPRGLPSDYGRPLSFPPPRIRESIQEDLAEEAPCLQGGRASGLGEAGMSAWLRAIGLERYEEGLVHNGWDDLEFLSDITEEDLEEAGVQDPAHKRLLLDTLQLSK
Chain of UniProt Q07666 (Q07666 whole entry, looked up): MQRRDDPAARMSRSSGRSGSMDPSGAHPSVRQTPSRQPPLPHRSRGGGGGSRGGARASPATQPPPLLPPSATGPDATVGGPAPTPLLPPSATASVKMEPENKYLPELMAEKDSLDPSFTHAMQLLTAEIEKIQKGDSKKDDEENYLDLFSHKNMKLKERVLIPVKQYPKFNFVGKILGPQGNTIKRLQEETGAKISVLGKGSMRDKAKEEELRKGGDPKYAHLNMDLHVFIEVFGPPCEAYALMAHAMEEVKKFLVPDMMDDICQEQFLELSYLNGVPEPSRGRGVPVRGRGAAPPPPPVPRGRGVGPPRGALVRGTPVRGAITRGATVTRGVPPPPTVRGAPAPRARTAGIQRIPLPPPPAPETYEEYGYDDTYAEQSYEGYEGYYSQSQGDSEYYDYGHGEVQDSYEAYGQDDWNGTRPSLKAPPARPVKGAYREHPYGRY
Chain of UniProt P52655 (P52655 whole entry, looked up): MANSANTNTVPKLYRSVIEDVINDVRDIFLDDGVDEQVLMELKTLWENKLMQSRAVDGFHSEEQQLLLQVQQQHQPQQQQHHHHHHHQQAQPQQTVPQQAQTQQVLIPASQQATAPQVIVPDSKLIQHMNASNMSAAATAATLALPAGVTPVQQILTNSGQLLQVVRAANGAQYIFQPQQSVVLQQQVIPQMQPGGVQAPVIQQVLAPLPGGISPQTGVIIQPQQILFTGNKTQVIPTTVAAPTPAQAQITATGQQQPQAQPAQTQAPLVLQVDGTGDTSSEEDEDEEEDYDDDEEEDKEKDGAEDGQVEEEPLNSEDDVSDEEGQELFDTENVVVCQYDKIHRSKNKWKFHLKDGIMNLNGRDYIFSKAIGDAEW
Chain of UniProt Q9NVH2 (Q9NVH2 whole entry, looked up): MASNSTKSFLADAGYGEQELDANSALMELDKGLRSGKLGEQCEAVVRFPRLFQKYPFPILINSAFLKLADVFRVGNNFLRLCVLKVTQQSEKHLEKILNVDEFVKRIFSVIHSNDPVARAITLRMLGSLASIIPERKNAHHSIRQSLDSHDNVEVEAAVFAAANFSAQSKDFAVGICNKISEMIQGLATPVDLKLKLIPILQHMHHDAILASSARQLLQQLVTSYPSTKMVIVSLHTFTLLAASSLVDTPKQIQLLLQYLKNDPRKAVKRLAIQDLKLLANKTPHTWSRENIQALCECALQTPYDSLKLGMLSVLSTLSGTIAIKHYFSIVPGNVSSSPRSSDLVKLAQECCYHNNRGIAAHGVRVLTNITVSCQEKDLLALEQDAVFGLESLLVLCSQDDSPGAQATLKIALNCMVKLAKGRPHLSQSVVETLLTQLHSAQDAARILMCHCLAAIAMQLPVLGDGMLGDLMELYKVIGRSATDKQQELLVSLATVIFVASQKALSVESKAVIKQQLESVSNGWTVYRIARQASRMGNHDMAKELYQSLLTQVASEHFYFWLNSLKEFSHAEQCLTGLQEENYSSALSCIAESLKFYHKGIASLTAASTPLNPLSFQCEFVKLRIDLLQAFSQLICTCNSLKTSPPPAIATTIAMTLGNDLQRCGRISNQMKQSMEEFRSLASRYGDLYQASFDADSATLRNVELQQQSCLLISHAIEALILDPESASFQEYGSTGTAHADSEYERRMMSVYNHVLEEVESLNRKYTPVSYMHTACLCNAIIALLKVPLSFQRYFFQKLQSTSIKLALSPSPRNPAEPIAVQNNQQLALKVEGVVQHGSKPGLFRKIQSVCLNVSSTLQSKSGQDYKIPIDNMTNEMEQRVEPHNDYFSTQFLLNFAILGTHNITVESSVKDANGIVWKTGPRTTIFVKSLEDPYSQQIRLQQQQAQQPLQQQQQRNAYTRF
Chain of UniProt Q92769 (Q92769 whole entry, looked up): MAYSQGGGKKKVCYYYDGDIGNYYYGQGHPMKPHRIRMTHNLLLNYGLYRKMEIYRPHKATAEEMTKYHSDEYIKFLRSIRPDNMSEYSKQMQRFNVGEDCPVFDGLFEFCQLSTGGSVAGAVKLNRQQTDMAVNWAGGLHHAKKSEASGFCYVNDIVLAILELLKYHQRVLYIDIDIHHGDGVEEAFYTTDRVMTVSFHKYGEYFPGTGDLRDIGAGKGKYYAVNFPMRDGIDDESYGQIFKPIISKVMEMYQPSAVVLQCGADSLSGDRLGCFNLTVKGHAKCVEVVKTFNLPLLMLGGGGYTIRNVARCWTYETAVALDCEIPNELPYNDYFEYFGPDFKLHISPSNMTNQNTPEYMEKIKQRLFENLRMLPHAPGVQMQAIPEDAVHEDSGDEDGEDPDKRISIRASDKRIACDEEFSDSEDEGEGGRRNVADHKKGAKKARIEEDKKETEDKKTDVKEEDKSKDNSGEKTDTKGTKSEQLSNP
Chain of UniProt Q9H4A6 (Q9H4A6 whole entry, looked up): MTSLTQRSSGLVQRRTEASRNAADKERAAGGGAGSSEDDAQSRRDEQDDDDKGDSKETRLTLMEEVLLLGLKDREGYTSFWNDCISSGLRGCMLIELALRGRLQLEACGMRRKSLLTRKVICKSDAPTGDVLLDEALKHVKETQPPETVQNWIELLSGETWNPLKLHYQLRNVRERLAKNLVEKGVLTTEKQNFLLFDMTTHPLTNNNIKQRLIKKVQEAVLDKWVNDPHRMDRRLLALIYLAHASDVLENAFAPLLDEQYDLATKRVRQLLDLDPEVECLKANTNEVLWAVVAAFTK

| Target | log2 fold change (erlotinib) | log2 fold change [1] | log2 fold change [2] | log2 fold change [3] | log2 fold change [4] | log2 fold change [5] | log2 fold change [6] | log2 fold change [7] | log2 fold change [8] | log2 fold change (IRAK-1-4 Inhibitor I) | log2 fold change (ibrutinib) | log2 fold change [9] | log2 fold change (ralimetinib) | log2 fold change [10] | log2 fold change [11] | log2 fold change [12] | log2 fold change [13] | log2 fold change [14] | log2 fold change [15] | log2 fold change [16] |
| --- | --- | --- | --- | --- | --- | --- | --- | --- | --- | --- | --- | --- | --- | --- | --- | --- | --- | --- | --- | --- |
| HDAC2 (UniProt Q92769) | -0.02 | 0.021 | -0.001 | 0.012 | -0.013 | -0.004 | -0.009 | -0.013 | -0.001 | -0.017 | 0 | -0.008 | -0.005 | -0.029 | -0.001 | -0.013 | -0.01 | -0.025 | -0.016 | -0.013 |
| IMMT (UniProt Q16891) | 0.008 | 0.058 | -0.176 | 0.035 | 0.024 | -0.001 | -0.031 | 0.016 | -0.026 | -0.007 | -0.015 | 0.006 | -0.018 | -0.045 | -0.017 | -0.007 | 0.038 | 0.003 | 0.011 | 0.031 |
| INPP4A (UniProt Q96PE3) | 0.002 | 0.007 | 0.017 | -0.005 | -0.023 | 0.099 | 0.069 | -0.018 | -0.051 | 0.066 | -0.166 | 0.001 | 0.061 | -0.013 | -0.034 | 0.02 | -0.086 | 0.022 | -0.053 | -0.025 |
| GTF2A1 (UniProt P52655) | 0.031 | -0.008 | 0.015 | 0.026 | -0.01 | -0.038 | -0.061 | -0.04 | -0.01 | 0.033 | -0.009 | -0.046 | 0.015 | -0.016 | -0.036 | -0.069 | -0.021 | -0.013 | 0.008 | -0.014 |
| INPPL1 (UniProt O15357) | -0.01 | -0.034 | -0.018 | -0.052 | -0.006 | -0.02 | -0.051 | -0.021 | 0.003 | -0.034 | 0.012 | 0.02 | 0.049 | -0.013 | 0.004 | 0.011 | -0.005 | -0.001 | 0.034 | 0.014 |
| GOLPH3 (UniProt Q9H4A6) | 0.022 | -0.041 | -0.075 | 0.017 | 0.012 | 0.004 | 0.019 | -0.008 | -0.02 | 0.035 | 0.024 | 0 | 0.034 | -0.019 | 0.043 | -0.023 | 0.001 | -0.02 | -0.023 | 0.004 |
| INTS7 (UniProt Q9NVH2) | 0.076 | -0.183 | -0.01 | 0.041 | 0.441 (active) | -0.044 | 0.026 | -0.019 | 0.035 | 0 | 0.012 | 0.061 | 0.083 | -0.024 | 0.023 | 0.023 | -0.09 | 0.543 (active) | 0.007 | 0.039 |
| KHDRBS1 (UniProt Q07666) | -0.013 | 0.001 | -0.035 | 0.009 | -0.038 | 0.006 | -0.016 | 0.026 | 0.037 | -0.013 | 0.023 | -0.517 (active) | -0.021 | -0.009 | 0.016 | 0.023 | 0.007 | -0.026 | 0 | 0.044 |
